Screening results as filed in PubChem.
The list is not random: actives were taken first. Their share in the collection is about 32%.
CYP2C9 act – activators of human CYP2C9. activation factor at 5 µM. 96,000 compounds, 1.4% hits. recombinant CYP2C9, luciferin-H conversion, luminescence; hits give high values; factor 1 = untreated enzyme, 0 = blocked. P11712. AID 1024;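 active = activation factor of 2 or more for CYP2C9 at a 5 µM dose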;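 also: 0 = sulfaphenazole-blocked wells and 1 = vehicle-only wells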
Target sequence (P11712 whole entry, looked up): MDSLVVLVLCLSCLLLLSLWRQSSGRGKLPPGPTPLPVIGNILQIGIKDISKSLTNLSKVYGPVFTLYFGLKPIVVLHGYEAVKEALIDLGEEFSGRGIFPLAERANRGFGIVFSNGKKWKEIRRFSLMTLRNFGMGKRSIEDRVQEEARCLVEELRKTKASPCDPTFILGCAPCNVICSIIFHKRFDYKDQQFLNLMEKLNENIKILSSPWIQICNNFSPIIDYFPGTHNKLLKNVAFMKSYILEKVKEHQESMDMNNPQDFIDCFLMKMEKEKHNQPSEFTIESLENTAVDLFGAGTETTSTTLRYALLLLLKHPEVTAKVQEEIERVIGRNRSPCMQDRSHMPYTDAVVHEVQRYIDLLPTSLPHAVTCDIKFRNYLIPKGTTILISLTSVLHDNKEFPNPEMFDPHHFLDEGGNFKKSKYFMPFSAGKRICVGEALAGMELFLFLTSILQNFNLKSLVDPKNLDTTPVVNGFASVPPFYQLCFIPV
CYP2C9 inh – human CYP2C9 inhibition; CYP2C9 Supersomes, luciferin-H conversion, luminescence; AID 777; inhibition, % at 5 µM; P11712; 96,000 compounds, 20% hits;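 active = blocking of liver enzyme CYP2C9 beyond about 50% at 5 µM, limit read from the data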
CYP2C19 inhib – human CYP2C19 inhibition; P33261; CYP2C19 Supersomes, luciferin-H EGE luminescence, 30 min; inhibition, % at 5 µM; 96,000 compounds, 21% hits; AID 778;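 active = CYP2C19 inhibition above a set limit at 5 µM in the primary screen, cut at about 50% in these data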;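 also: plate controls were negative control wells for no effect and 2.5 mM tranylcypromine positive control for full effect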
PostGolgi ctrl – yeast control strain growth, post-Golgi counter-screen; AID 738; efflux-deficient yeast background strain, growth absorbance A615, 16 h; 98,000 compounds, 5% hits; inhibition, % at 10 µM
CYP2C19 activ – increases human CYP2C19 enzyme activity. 96,000 tested, under 10 active. P33261. recombinant CYP2C19, luciferin-H EGE luminescence; hits give high values; 0 = fully inhibited enzyme, 1 = untreated enzyme. activation factor at 5 µM;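 active = activation factor of at least 2 at 5 µM in the primary screen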;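 also: 0 = wells with 2.5 mM tranylcypromine and 1 = vehicle-only wells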
PostGolgi yeast – growth inhibition of a yeast mutant, post-Golgi transport screen; post-Golgi transport phenotypic cell assay; inhibition, % at 10 µM; 98,000 compounds, 0.9% hits;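 also: yeast cells grown in 1536-well plates; yeast grown about 18 h at 30C before absorbance read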
Starred values were filed as active, the others as inactive; x = no result shown. Rule as the data show it, unless noted: active = inhibition above about 30%; inactive = the rest.

SMILES | CYP2C9 act | CYP2C9 inh | CYP2C19 inhib | PostGolgi ctrl | CYP2C19 activ | PostGolgi yeast
Cc1ccc(S(=O)(=O)N(c2ccccc2)C2CCS(=O)(=O)C2)cc1 (stereo unspecified) | 1.2 | -22.3 | -11.7 | 1.5 | 1.1 | 9.0
CCN(CC)S(=O)(=O)c1csc(C(=O)NCc2ccccc2)c1 | 0.6 | 44.8 | 17.6 | 2.6 | 0.8 | -5.0
COc1ccc2nc(N3C(=O)CC(Cc4cc(C)cc(C)c4)C3=O)sc2c1 (stereo unspecified) | 0.7 | 30.0 | 33.4 | 1.8 | 0.7 | -3.2
COc1cccc(C(=O)Nc2ccc(S(=O)(=O)NCc3ccco3)cc2)c1 | 0.9 | 5.9 | -7.3 | 3.4 | 1.1 | 3.2
CCOc1ncccc1C(=O)OCC(=O)Nc1cc(C)ccc1C | 0.6 | 38.8 | 26.4 | 7.9 | 0.7 | -4.4
Cc1ccc(OCc2ccc(C(=O)Nc3nccs3)o2)cc1 | 0.9 | 12.0 | 4.5 | 1.9 | 1 | -5.9
O=C(CN1CCN(C2CCCCC2)CC1)c1c[nH]c2ccccc12 | 1.1 | -7.9 | 7.0 | 0.5 | 0.9 | -2.9
Cc1nc(NCc2ccco2)nc2c1C(=O)CC(C)C2 (stereo unspecified) | 0.8 | 21.2 | 3.0 | 7.4 | 1 | -4.8
O=C1CC(c2ccccc2)n2nc(N3C(=O)c4ccccc4C3=O)nc2N1 (stereo unspecified) | 1 | 1.5 | -5.5 | -4.9 | 1.1 | -6.0
CN(C)C(=O)N1CCCC(C(=O)NCc2ccccc2)C1 (stereo unspecified) | 1 | -0.4 | 57.0* | -3.4 | 0.4 | -5.1
Cc1ccc(C(C)C)cc1OCCOCCN1CCCC1 | 1 | -3.3 | 11.6 | 10.9 | 0.9 | -7.0
CC(=O)C1=C(C)NC(=O)NC1c1cc(Br)ccc1OCC(N)=O (stereo unspecified) | 1 | 4.7 | 11.9 | 3.3 | 0.9 | 5.1
COc1ccc(OC)c(NC(=O)c2ccccc2SC)c1 | 0.9 | 12.2 | 38.3 | 3.0 | 0.6 | -1.5
c1ccc(Cc2nnc(-c3ccccc3)o2)cc1 | 1 | 2.0 | 52.1* | -10.3 | 0.5 | 14.3
COc1ccc2cc(C(c3nnnn3CCc3ccccc3)N3CCCC(C)C3)c(=O)[nH]c2c1 (stereo unspecified) | 0.8 | 25.0 | 12.5 | 14.3 | 0.9 | 13.6
CCCCNC(=O)c1cc(-c2ccc(F)cc2)on1 | x | x | x | 0.6 | x | -4.5
CCN(CC)CCCN1C(=O)c2oc3ccccc3c(=O)c2C1c1cccc(OC)c1OC (stereo unspecified) | 0.7 | 33.4 | 21.2 | 1.4 | 0.8 | -3.0
Cc1ccc(C(=O)N/N=C/c2ccc([N+](=O)[O-])s2)cc1 | 1.2 | -17.1 | -14.6 | 7.2 | 1.1 | -6.3
O=C(Nc1ccc(N2CCOCC2)cc1)C1CCCN(S(=O)(=O)c2cccc(C(F)(F)F)c2)C1 (stereo unspecified) | 0.9 | 12.1 | 63.2* | 2.1 | 0.4 | -0.8
CCN1C(=O)C(Cc2nc3ccccc3c(=O)n2C)c2ccccc21 (stereo unspecified) | 0.4 | 60.3* | 56.9* | 22.3 | 0.4 | 5.9
COC(=O)CN(Cc1ccccc1)S(=O)(=O)c1ccc(OC)c(OC)c1 | 1.1 | -7.4 | 57.3* | 15.2 | 0.4 | -1.5
CC(=O)NC1CC2CCC(C1)N2Cc1ccc(C)cc1 (stereo unspecified) | 1 | -0.8 | 54.4* | 2.5 | 0.5 | -1.8
COCC(C)NC(=O)CCS(=O)(=O)c1nc(-c2ccc(OC)cc2)cc(C(F)(F)F)n1 (stereo unspecified) | 0.7 | 32.6 | -4.6 | 12.1 | 1 | 3.4
Cn1c(C(=O)N2CCN(C3CCCCC3)CC2)cc2c(=O)n(C)c3ccccc3c21 | 0.9 | 13.3 | -5.5 | 6.4 | 1.1 | -10.0
CCCCn1nnnc1SCC(=O)c1ccc(C)c(C)c1 | 0.6 | 41.4 | 89.8* | 9.7 | 0.1 | 11.3
SMILES | CYP2C9 act | CYP2C9 inh | CYP2C19 inhib | PostGolgi ctrl | CYP2C19 activ | PostGolgi yeast
CC(C)CCn1c(=O)c2ccccc2n2c(CN(C)Cc3ccccc3)nnc12 | 0.7 | 26.5 | 34.7 | 7.0 | 0.7 | 14.8
CC1CN(c2nc(-c3ccccc3)nc3ccccc23)CC(C)O1 (stereo unspecified) | 0.7 | 28.2 | 11.6 | 41.0* | 0.9 | 2.9
c1cc2ccc3ccc(CN4CCOCC4)c4ccc(c1)c2c34 | 1.5 | -48.0 | 73.8* | -0.4 | 0.3 | 4.2
CC1(C)CC(=O)c2c(nc(SCC(=O)Nc3nsc(-c4ccccc4)n3)c(C#N)c2-c2ccccc2)C1 | 0.2 | 84.9* | 54.4* | 1.2 | 0.5 | 1.4
Cn1c(=O)c2c(nc(SCC(=O)O)n2Cc2cccc(C(F)(F)F)c2)n(C)c1=O | 0.9 | 8.3 | -1.5 | 7.8 | 1 | 1.4
COc1ccccc1CNC(=O)c1ccccc1OC | 3.8* | -283.7 | 76.6* | 15.9 | 0.2 | -2.3
O=S(=O)(c1cnc[nH]1)N1CCN(c2ccc(Cl)cc2)CC1 | 0.2 | 80.6* | 96.3* | -2.1 | 0 | 3.8
O=C(COc1ccc(Cl)cc1Cl)Nc1ccc(Cl)cn1 | 0.9 | 13.8 | 57.8* | 4.8 | 0.4 | -3.1
CCOC(=O)c1c(C)[nH]c(C)c1C(=O)COC(=O)CCOc1ccccc1OC | 0.2 | 83.3* | 77.0* | -1.6 | 0.2 | 10.1
N=C1C(c2nc3ccccc3s2)=C(O)CN1Cc1ccco1 | 0.7 | 27.9 | 25.8 | 1.9 | 0.7 | -0.8
CCOc1ccc(S(=O)(=O)NCc2ccco2)cc1 | 0.9 | 9.5 | 21.9 | 1.2 | 0.8 | 6.1
O/N=C1/CCSc2ccccc21 | 1.1 | -8.9 | -3.2 | 1.1 | 1 | 1.3
COCCCN1C(=O)c2ccc(C(=O)Nc3ccccc3OC)cc2C1=O | 2* | -99.7 | 34.8 | 1.4 | 0.7 | 6.4
CCOc1ccc(NC(=O)c2cnsn2)cc1 | 0.6 | 41.6 | 62.3* | -1.1 | 0.4 | -8.6
Cc1cccc(N(CC(=O)NC2CCCCC2)C(=O)CCC(=O)Nc2ccccn2)c1 | 0.6 | 37.5 | 48.5 | x | 0.5 | x
COCCN(CC(=O)NC1CCCCC1)C(=O)CSc1nc2ccccc2o1 | 0.5 | 46.4 | 92.1* | 8.3 | 0.1 | -3.6
Clc1ccc(OCc2nn3c(-c4ccco4)nnc3s2)cc1 | 0.8 | 17.3 | 21.3 | 18.1 | 0.8 | 2.5
N#C/C(=C\c1cn(-c2ccccc2)nc1-c1cccnc1)c1nnc2n1CCCCC2 | 0.1 | 93.3* | 58.9* | 17.3 | 0.4 | -5.5
COCCn1nnnc1SCC(=O)c1ccc(F)cc1 | x | x | x | 3.2 | x | 0.5
O=S(=O)(NC1CCCC1)c1ccc(S(=O)(=O)N(Cc2cccs2)CC2CCCO2)cc1 (stereo unspecified) | 0 | 97.3* | 96.6* | 14.5 | 0 | 12.0
CC(C)CCNC(=O)NC(=O)CSc1nnc(COc2ccccc2Cl)o1 | 0.5 | 53.2* | 49.6 | 26.3 | 0.5 | -0.9
CS(=O)(=O)N1CCN(c2ccccc2F)CC1 | 0.7 | 25.2 | 16.5 | 30.6* | 0.8 | 7.1
CC1CCCN(C(C(=O)Nc2ccc3c(c2)OCO3)c2ccccc2)C1 (stereo unspecified) | 0.2 | 82.4* | 80.1* | 19.5 | 0.2 | 3.3
COC(=O)C1CCN(C(=O)c2ccccc2NC(C)=O)CC1 | 1 | -1.7 | 12.3 | -5.7 | 0.9 | -2.7
